# Screens: PubChem BioAssay, The Scripps Research Institute Molecular Screening Center
# Hits are enriched below; roughly 0.9% of the tested compounds scored in any of these assays.
# TR-FRET SRC-2 ct = TR-FRET signal artefacts, primary screen, artefact control for PPARgamma SRC-2 agonist project, biochemical | TR-FRET ratio at 8 µM | actives 0.4% (n = 200,000) | TR-FRET artefact counter-screen; active compounds read high; in the data active = TR-FRET ratio above about 2000
# SRC3 TRFRET art = TR-FRET detection interference compounds, artefact control for PPARgamma SRC-3 recruitment agonists, biochemical, TR-FRET ratio; TR-FRET artefact counter-screen, PPARgamma/SRC-3 format; active compounds read high; TR-FRET ratio at 8 µM; actives 0.39% (n = 99,000); in the data active = TR-FRET ratio above about 2000
# SRC1 TRFRET art = TR-FRET detection interference compounds, primary screen, artefact control for PPARgamma SRC-1 recruitment agonists, biochemical, TR-FRET emission ratio | TR-FRET detection artefact counter-screen; active compounds read high | TR-FRET ratio at 8 µM | actives 0.34% (n = 99,000); in the data active = TR-FRET ratio above about 2300
# PPARg SRC2 recr = agonists of PPARg-SRC-2 recruitment, primary screen, biochemical, HTS. Peroxisome proliferator-activated receptor gamma (Homo sapiens), P37231. PPARgamma LBD-SRC-2 recruitment. activation, % at 8 µM. actives 0.34% (n = 200,000). AID 1032, 2008;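 also: 0% = vehicle and 100% = reference agonist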
# PPARg SRC3 recr = PPARgamma agonists recruiting SRC-3 coactivator, primary screen, biochemical | biochemical PPARgamma/SRC-3 coactivator recruitment assay | activation, % at 8 µM | actives 0.26% (n = 200,000); in the data active = activation above about 23%;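 also: 0% = DMSO and 100% = reference agonist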
# PPARg SRC-1 ag = PPARgamma agonists recruiting SRC-1 coactivator, primary screen, biochemical | Peroxisome proliferator-activated receptor gamma (Homo sapiens), P37231 | PPARgamma-SRC-1 coactivator recruitment biochemical assay | activation, % at 8 µM | actives 0.41% (n = 200,000) | AID 631, 2007; in the data active = activation above about 19%;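 also: 0% = DMSO and 100% = reference agonist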
# PPARg SRC2 ag = agonists of PPARgamma SRC-2 coactivator recruitment, confirmation, biochemical, HTS; shares compounds with PPARg SRC3 recr; biochemical SRC-2 recruitment by PPARgamma; activation, % at 8 µM; actives 52% (n = 790); AID 1297, 2008;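 also: 0% = vehicle alone and 100% = reference agonist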
# PPARg SRC1 conf = PPARgamma agonists recruiting SRC-1 coactivator, confirmation, biochemical; PPARgamma–SRC-1 coactivator recruitment biochemical assay; actives 43% (n = 790); shares compounds with PPARg SRC3 recr; activation, % at 8 µM; AID 1300, 2008; in the data active = activation above about 20%;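 also: 0% = vehicle wells and 100% = reference agonist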
# PPARg SRC3 ag = PPARgamma-driven SRC-3 coactivator recruitment agonists, confirmation, biochemical; shares compounds with PPARg SRC3 recr; biochemical PPARgamma-SRC-3 coactivator recruitment, agonist mode; activation, % at 8 µM; actives 29% (n = 790); AID 1301, 2008; in the data active = activation above about 24%;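 also: 0% = vehicle wells and 100% = reference agonist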
# Active calls of the source: *; . = not tested or not shown. Rule as the data show it, unless noted: active = activation above about 22%; inactive = the rest.
SMILES,TR-FRET SRC-2 ct,SRC3 TRFRET art,SRC1 TRFRET art,PPARg SRC2 recr,PPARg SRC3 recr,PPARg SRC-1 ag,PPARg SRC2 ag,PPARg SRC1 conf,PPARg SRC3 ag
CCOC(=O)CSc1cc(=O)n(CC)c2ccccc12,2136*,.,.,36*,32*,28*,27*,17,19
Cc1cc(-c2ccc(Br)s2)nc(-n2cccc2)n1,2162*,2617*,2540*,25*,24*,26*,42*,29*,26*
S=c1[nH]cnc2sc(-c3ccccc3)cc12,2602*,2631*,3261*,52*,30*,46*,33*,22*,21
Nn1c(-c2ccco2)n[nH]c1=S,1580,.,.,3,0,1,.,.,.
Cn1cnc(S(=O)(=O)Nc2ccc(OC(F)(F)F)cc2)c1,1568,1570,1740,2,3,-2,.,.,.
Cc1ccc(C(=O)N2CCN(c3ccccc3Cl)CC2)cc1[N+](=O)[O-],1605,1625,1594,1,5,11,.,.,.
Cc1cc(-c2ccc(Cl)cc2)c(C#N)c(N)n1,1825,.,.,12,19,19*,3,1,0
O=[N+]([O-])C(=C1NCCN1)C(Cl)=C(Cl)Cl,1636,1608,1839,2,-1,11,.,.,.
CCOc1cccc(C(=O)Nc2nnc(-c3ccco3)s2)c1,1945,.,.,17,17,22*,20,17,15
Cc1cc(=S)c2cccc(C)c2[nH]1,2155*,2209*,2464*,22*,20,16,2,3,2
Cc1ccc(-n2c(SCC(=O)Nc3cc(S(=O)(=O)N4CCOCC4)ccc3Cl)nc3ccccc3c2=O)cc1,1481,1429,1829,-6,0,1,.,.,.
CCOC(=O)c1c(NC(=O)CSc2nc3cc(Cl)ccc3s2)sc(C(C)=O)c1C,1636,1545,1894,8,5,2,.,.,.
CC(=O)Nc1ccc(C(=O)Nc2ccc(S(=O)(=O)N3CCCC3)cc2)cc1,1618,1576,2097,10,5,9,.,.,.
C/C(=N/NS(=O)(=O)c1ccc(C)cc1)c1cccc(NC(=O)c2cccc(Cl)c2)c1,1498,.,.,7,-1,9,.,.,.
COc1ccc2c(c1)[nH]c(=O)c1sc3ccccc3c12,1661,.,.,7,8,15,.,.,.
COc1cc(/C=C(\C#N)C(=O)Nc2ccccc2C(=O)O)cc(Cl)c1OC,1524,1321,1551,11,49*,31*,33*,51*,46*
Cc1ccc(N=c2ssnc2Cl)cc1,1546,.,.,2,8,0,.,.,.
COC(=O)c1c(C(=O)OC)c2cc(C)ccn2c1Cl,1615,.,.,9,3,6,.,.,.
N#CCCN1CCN(C(=S)c2ccc(-c3ccc(Cl)cc3)o2)CC1,1605,.,.,1,16,24*,31*,28*,18
O=C(NCCc1cnn(-c2ccccc2)c1)c1cc(COc2c(F)cccc2F)on1,1572,1418,1760,3,2,-4,.,.,.
CSc1ccc(/C=C/C(=O)c2ccc(NC(=O)Cc3ccccc3)cc2)cc1,2038*,.,.,3,10,5,.,.,.
Cn1c(=O)cc(SCC(=O)NCCCN2CCOCC2)c2ccccc21,2011*,.,.,28*,46*,30*,13,8,9
O=C(COC(=O)CNS(=O)(=O)c1cccc(Br)c1)NC(=O)Nc1ccc2c(c1)OCCO2,1629,1442,1840,10,3,-1,.,.,.
Oc1ccc(NCc2cccc(OCc3ccccc3)c2)cc1,1789,1844,1900,14,3,24*,-1,-1,2
CCOC(=O)Cc1nnc(NC(=O)c2cccc(OCC)c2)s1,1642,.,.,-6,4,1,.,.,.
SMILES,TR-FRET SRC-2 ct,SRC3 TRFRET art,SRC1 TRFRET art,PPARg SRC2 recr,PPARg SRC3 recr,PPARg SRC-1 ag,PPARg SRC2 ag,PPARg SRC1 conf,PPARg SRC3 ag
O=c1c2ccccc2c(-c2n[nH]c(=S)o2)nn1Cc1ccccc1,2234*,2375*,2576*,28*,16,23*,49*,42*,31*
COC(=O)c1cc2c(C)cc3ccc(C)cn3c-2c1C(=O)OC,2394*,.,.,41*,47*,26*,12,9,5
COC(=O)c1cccc(NC(=O)/C=C/c2cccc([N+](=O)[O-])c2)c1,1465,.,.,0,-4,-4,.,.,.
CCc1nnc(NC(=O)C2CCCN2C(=O)Nc2ccccc2)s1 (stereo not drawn),1615,1666,1832,6,7,2,.,.,.
CCOC(=O)c1c(CSc2cccs2)n(C)c2cc(Br)c(O)c(CN(C)C)c12,1596,1393,1744,-1,1,-8,.,.,.
Cc1c(O)c(CN2CCCC2)cc2c1oc(=O)c1ccccc12,1591,.,.,2,-3,3,.,.,.
O=C(CSc1c2c(nc3cc(Cl)ccc13)CCCC2)NCc1ccco1,2007*,.,.,26*,23,16,29*,21*,17
CC(=O)Nc1ccc(NC(=O)CC2Nc3cccc4cccc(c34)NC2=O)cc1 (stereo not drawn),1572,.,.,11,26*,6,10,12,7
CCOc1ccc(CCNC(=O)CSc2cc(=O)n(CC)c3ccccc23)cc1OCC,2084*,1684,2106,31*,15,20*,25*,18,17
C=CCCCCCCCC(=O)OC,1655,1763,1995,13,5,22*,5,4,2
Cc1cccc(C)c1NC(=O)CSc1nnc(C)n1CC1CCCO1 (stereo not drawn),1421,1589,1719,-5,1,3,.,.,.
COc1c(C)cccc1C(=O)NC(=S)Nc1cccc2nsnc12,2472*,2881*,2682*,30*,36*,39*,90*,71*,60*
